Here are results for 36 compounds from PubChem BioAssay.

Assay in all cases: inhibition of PEG-3 promoter-driven reporter – cell-based, HeLa, luciferase, CREF/GAPDH counter-screen panel, dose response (AID 624167)
Background: A counterscreen serves to expose hits that act by an unwanted route or on another target.

Experiment [1] has as its target PEG-3 (UniProt Q6IN02). The note with it: CREF/GAPDH counter-screens; HeLa PEG-Prom luciferase reporter, overnight, run 1, dose range 1, at 100 µM (top of the series) unless noted.
Experiment [2] addresses PEG-3 (UniProt Q6IN02). The note with it: CREF/GAPDH counter-screens; HeLa PEG-Prom luciferase reporter, overnight, run 2, dose range 1, at 100 µM (top of the series) unless noted.
The subject of experiment [3] is Rat fibroblasts (CREF). As to conditions: CREF/GAPDH counter-screens; run 1, dose range 1, at 100 µM (top of the series).
The test system of experiment [4] is Rat fibroblasts (CREF). The note with it: CREF/GAPDH counter-screens; run 2, dose range 1, at 100 µM (top of the series).

PEG-3, sequence (Q6IN02 whole entry, looked up): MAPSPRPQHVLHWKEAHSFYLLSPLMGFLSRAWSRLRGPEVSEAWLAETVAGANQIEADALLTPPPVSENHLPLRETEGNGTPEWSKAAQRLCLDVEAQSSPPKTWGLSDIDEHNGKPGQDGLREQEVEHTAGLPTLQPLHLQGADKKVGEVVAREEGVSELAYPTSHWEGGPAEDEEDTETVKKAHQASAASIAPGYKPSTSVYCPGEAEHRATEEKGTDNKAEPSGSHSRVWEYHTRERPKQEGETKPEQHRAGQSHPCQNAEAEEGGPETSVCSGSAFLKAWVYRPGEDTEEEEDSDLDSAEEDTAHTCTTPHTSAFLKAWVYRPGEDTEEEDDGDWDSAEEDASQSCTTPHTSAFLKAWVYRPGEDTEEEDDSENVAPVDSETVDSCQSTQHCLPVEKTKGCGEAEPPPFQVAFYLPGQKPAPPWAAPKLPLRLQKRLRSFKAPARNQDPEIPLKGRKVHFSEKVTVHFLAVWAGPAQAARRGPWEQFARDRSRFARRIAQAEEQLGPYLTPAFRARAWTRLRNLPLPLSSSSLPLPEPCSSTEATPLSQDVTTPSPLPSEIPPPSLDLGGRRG

As for `O=c1c2ccccc2sc2nc(CCl)nn12`, the inhibition (in general, the drop in the measured response relative to a control, in per cent) in the experiment with PEG-3 [1] was 102%; in the experiment with PEG-3 [2], 102%; with Rat fibroblasts (CREF) [3] it was -2.66%; in the experiment with Rat fibroblasts (CREF) [4] it was 33.8%.
On to `Cc1cc(/C=N/Nc2ncnc(N)c2[N+](=O)[O-])c(C)n1-c1ccccc1`, for which the inhibition with PEG-3 [1] came to 93.6%; with PEG-3 [2] it was 87%; with Rat fibroblasts (CREF) [3] it was 91.1%; in the experiment with Rat fibroblasts (CREF) [4], 93.5%.
For the compound `NC1=C(Br)C(=O)c2ncccc2C1=O`, the inhibition with PEG-3 [1] was found to be 99.1%; with PEG-3 [2], 101%; with Rat fibroblasts (CREF) [3], 98.1%; in the experiment with Rat fibroblasts (CREF) [4] it was 98.6%.
For `CC(=O)c1sc2c(c1OC(=O)c1ccc(Cl)cc1Cl)c(=O)n(-c1ccccc1)c(=S)n2-c1ccccc1` the same measures were 82.6%, 96.3%, 14.9% and 61.6%.
For `COc1ccccc1Nc1nc(-c2sc(NC(=O)c3ccco3)nc2C)cs1` the same measures were 38%, 52.5%, 35.4% and 40.3%.
The corresponding values for `COC1=C(Br)C(=O)c2ncccc2C1=O` are 99.3%, 98.6%, 95.3% and 97.8%.
With `O=C1C=CC(=O)N1c1ccc(-c2nc3ccccc3o2)cc1`, the inhibition stood at 99.3% with PEG-3 [1], 101% with PEG-3 [2], 101% with Rat fibroblasts (CREF) [3] and 100% with Rat fibroblasts (CREF) [4].
For the compound `O=C(O)c1ccc(CN2C(=O)c3cccc4c([N+](=O)[O-])ccc(c34)C2=O)cc1`, the inhibition with PEG-3 [1] was found to be 99%; with PEG-3 [2], 100%; with Rat fibroblasts (CREF) [3], 71.3%; with Rat fibroblasts (CREF) [4], 98.6%.
As to `O=C(CNCCC1=CCCCC1)Nc1ccc(N2CCCCCC2)cc1`, the inhibition with PEG-3 [1] was 102%; with PEG-3 [2], 102%; in the experiment with Rat fibroblasts (CREF) [3], 99.4%; in the experiment on Rat fibroblasts (CREF) [4], 100%.
As for `CC(C)CCCCCCCCCCCCC(=O)NCC(=O)NC1C(O)C(O)C(Nc2ncnc3nc[nH]c23)OC1C(O)CO` (centres undefined), the inhibition in the experiment with PEG-3 [1] was 102%; with PEG-3 [2], 98.2%; in the experiment with Rat fibroblasts (CREF) [3], 99.5%; with Rat fibroblasts (CREF) [4] it was 9.65%.
For `COc1ccc(-n2cc(-c3ccccc3)c3c(N4CCOCC4)ncnc32)cc1` the same measures were 94.2%, 101%, 69.3% and 67.2%.
For `CC1CC(C)C(=O)C(C(CC2CC(=O)NC(=O)C2)OC(=O)CC(=O)c2ccccc2)C1` (centres undefined) the same measures were 72.4%, 85.5%, 44.6% and 23.7%.
With `O=c1cnnc(N/N=C/c2ccccn2)[nH]1`, the inhibition in the experiment with PEG-3 [1] came out at 66.3%; with PEG-3 [2], 58.7%; in the experiment on Rat fibroblasts (CREF) [3] it was 49.4%; in the experiment on Rat fibroblasts (CREF) [4], 51.1%.
For `Cc1cccc(C)c1NC(=O)c1nc(S(=O)(=O)Cc2ccccc2)ncc1Cl` the same measures were 102%, 101%, 99.2% and 99%.
For `O=[N+]([O-])c1ccc(-c2ccc(/C=N/Nc3nc(NCc4ccccc4)nc(N4CCOCC4)n3)o2)cc1` the same measures were 99.5%, 91.5%, 97.5% and 96.9%.
Take `COc1cc(/C=C2\SC(=Nc3ccccc3OC)NC2=O)ccc1O`: the inhibition in the experiment with PEG-3 [1] was -37%; with PEG-3 [2], 89.3% [run 2, dose range 1, at 25 µM]; in the experiment on Rat fibroblasts (CREF) [3] it was -38.3%; in the experiment with Rat fibroblasts (CREF) [4], -20.9%.
As for `O=C1C(Cl)=C(Nc2ccccc2)C(=O)c2ccccc21`, the inhibition in the experiment with PEG-3 [1] is 102%; with PEG-3 [2], 101%; with Rat fibroblasts (CREF) [3] it was 96.9%; in the experiment on Rat fibroblasts (CREF) [4], 99.8%.
The corresponding values for `NS(=O)(=O)c1ccc(CCNc2nn3c(-c4ccc(F)c(Cl)c4)cnc3s2)cc1` are 66.9%, 74.3%, 28.6% and 14.8%.
The corresponding values for `C(=N\Nc1ccc2ccccc2n1)/c1ccc2c(c1)OCCO2` are 98.4%, 96.2%, 53.6% and 101%.
Regarding `Cc1ccc(C(=O)Nc2nc3ccccc3[nH]2)cc1`, the inhibition with PEG-3 [1] is 89.8%; in the experiment with PEG-3 [2] it was 88.1%; in the experiment with Rat fibroblasts (CREF) [3] it was 99.2%; in the experiment with Rat fibroblasts (CREF) [4], 98.7%.
The corresponding values for `Cc1ccc(-c2cc3c(N=O)c4ccccc4c-3n[nH]2)cc1` are 75.1%, 86.7%, 87.3% and 78.5%.
For the compound `Oc1[nH]c2ccc(Br)cc2c1N=NC(=S)N1CCOCC1`, the inhibition in the experiment with PEG-3 [1] worked out at 102%; with PEG-3 [2] it was 99%; in the experiment with Rat fibroblasts (CREF) [3], 30.5%; in the experiment on Rat fibroblasts (CREF) [4], 99.1%.
The corresponding values for `O=C(Nc1cc(S(=O)(=O)N2CCOCC2)ccc1Cl)c1cc([N+](=O)[O-])ccc1Cl` are 98.9%, 98.9%, 85.8% and 98.1%.
The corresponding values for `COc1cccc(-c2sc3ccccc3c2-c2ccc(OCCN(C)C)cc2)c1` are 99.6%, 98.6%, 98.7% and 99.3%.
The corresponding values for `COc1cccc(/C=N/NC(=O)c2ccc(-c3ccccc3)cc2)c1O` are 81%, 79.7%, 69.8% and 67.6%.
Consider `Cc1ccc(C(C[N+](=O)[O-])Sc2ccc(N)cc2)cc1` (centres undefined), for which the inhibition in the experiment with PEG-3 [1] worked out at 98.7%; with PEG-3 [2], 101%; in the experiment with Rat fibroblasts (CREF) [3] it was 96.1%; in the experiment with Rat fibroblasts (CREF) [4], 96.3%.
The corresponding values for `O=C(NCCc1ccccc1)c1ccc2c(c1)OCCCO2` are 101%, 102%, 100% and 99.5%.
For `COc1ccc(C(=O)Nc2nc3ccccc3s2)c(OC)c1` the same measures were 101%, 98.8%, 97.3% and 97.7%.
Take `Cc1cc(C)c(C)c(S(=O)(=O)N2CCN(C(=O)c3cc(=O)[nH]c4ccccc34)CC2)c1C`: the inhibition was 82.1% with PEG-3 [1], 83.8% with PEG-3 [2], 34.6% in the experiment on Rat fibroblasts (CREF) [3] and 90.5% in the experiment with Rat fibroblasts (CREF) [4].
Take `Cc1nn(-c2nc3ccccc3[nH]2)c(=O)c2ccccc12`: the inhibition in the experiment with PEG-3 [1] was found to be 97.5%; with PEG-3 [2] it was 96.4%; in the experiment with Rat fibroblasts (CREF) [3], 100%; in the experiment on Rat fibroblasts (CREF) [4] it was 101%.
For `CCN(CC)S(=O)(=O)c1cccc(C(=O)N/N=C(\C)c2ccc(O)cc2O)c1` the same measures were 27.3%, 69.6%, 43.3% and 47.7%.
The corresponding values for `Brc1ccc(N/N=C(/N=Nc2nn[nH]n2)c2ccccc2)cc1` are 100%, 99.8%, 75.7% and 70%.
As for `CCc1ccc(/C=C2\SC(=S)N(CCCC(=O)Nc3ccccn3)C2=O)cc1`, the inhibition in the experiment with PEG-3 [1] was 92.7%; with PEG-3 [2], 81%; with Rat fibroblasts (CREF) [3], -3.09%; in the experiment on Rat fibroblasts (CREF) [4], 94.6%.
The corresponding values for `Cc1ccc(/C=C2\SC(=S)N(CCCC(=O)Nc3ccccn3)C2=O)cc1` are 88%, 94.2%, -11.8% and -1.96%.
For `CCN1C=CC(=C2C(=O)c3ccccc3C2=O)C=C1` the same measures were 96.8%, 98.3%, 99.8% and 101%.
For `Cc1c(C)c2ccc(OCC(=O)Nc3ccccn3)c(C)c2oc1=O`, the inhibition with PEG-3 [1] was 99.2%; with PEG-3 [2] it was 93.2%; with Rat fibroblasts (CREF) [3] it was 98.5%; in the experiment on Rat fibroblasts (CREF) [4], 97.8%.
